PubChem BioAssay (EPA / NIEHS)
Several values for one entry are separate records, joined by “and”; a condition that tells them apart may be missing. Identical values can stand only once. Inconclusive results are not listed. Some structures have more than one record in an assay (separate samples or runs), and their calls can disagree. Activity calls are given as the source filed them. The calls were made as follows, unless noted: active = hit-call score of the fitted dose curve at least 0.9, where 1 is the maximum; inactive = score below 0.9.

How the values were obtained:
[1] = ATG_CRE_CIS: Attagene CIS-FACTORIAL HepG2 Assay for human cAMP Responsive Element (CRE) binding protein 3 (AID 2282926); settings: HepG2 CRE cis-reporter, Attagene multiplexed mRNA; actives raise or lower the signal
Procedure, shortened: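 Induced reporter mRNA from a CRE cis element, measured in HepG2 among many multiplexed units at 24 h. Detection used RT-PCR plus capillary electrophoresis of fluorescent fragments; DMSO served as negative control.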

[2] = target: CCAAT/enhancer-binding protein beta (Homo sapiens) (UniProt P17676); test: ATG_C_EBP_CIS: Attagene CIS-FACTORIAL HepG2 Assay for human CCAAT/Enhancer Binding Protein (C/EBP) beta (AID 2282927); settings: HepG2 Attagene cis-factorial transcription factor reporter; actives raise or lower the signal
Procedure, shortened: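 Endogenous C/EBPb-driven reporter transcripts measured in transfected human HepG2 cells at 24 h via RT-PCR and capillary electrophoresis of labelled fragments. Activity fitted in both directions relative to DMSO baseline.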

[3] = ATG_CMV_CIS: Attagene CIS-FACTORIAL HepG2 Assay for human CMV (Internal Marker) (AID 2282928); settings: HepG2 CMV promoter reporter, transcription factor profiling; actives raise or lower the signal;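 also: endpoint acts as a background internal control marker rather than a target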
Procedure, shortened: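 Reporter transcripts from transfected HepG2 cells are isolated after 24 h of chemical dosing, reverse-transcribed and amplified. Fragments labeled with 6-FAM are cut with HpaI and quantified by capillary electrophoresis; DMSO defines baseline.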

[4] = ATG_DR4_LXR_CIS: Attagene CIS-FACTORIAL HepG2 Assay for human Liver X Receptor (LXR), DR4 submotif (AID 2282929); settings: HepG2 Attagene DR4 cis-reporter, mRNA transcription; actives raise or lower the signal
Procedure, shortened: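 HepG2, transient MRTU transfection, cis-element (DR4) promoter; 24 h compound exposure; total RNA → oligo(dT) RT → PCR → 6-FAM primer extension → HpaI cut → CE. Gain/loss vs DMSO, bidirectional fit.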

[5] = target: Aryl hydrocarbon receptor (Homo sapiens) (UniProt P35869); test: ATG_Ahr_CIS: Attagene CIS-FACTORIAL HepG2 Assay for human Aryl Hydrocarbon Receptor (Ahr) (AID 2282930); settings: HepG2 AhR cis-factorial reporter transcription; actives raise or lower the signal
Procedure, shortened: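 Reporter mRNA levels, quantified by RT-PCR and fluorescent capillary electrophoresis, reflect endogenous AhR transcriptional activity in HepG2 cells carrying transfected cis-promoter reporter constructs. Readout at 24 h post-dose; gain or loss fitted against DMSO baseline.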

[6] = ATG_AP_1_CIS: Attagene CIS-FACTORIAL HepG2 Assay for human Activator Protein 1 (AP-1) (AID 2282931); settings: HepG2 Attagene cis-factorial AP-1 reporter mRNA; actives raise or lower the signal
Procedure, shortened: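 Transient MRTU transfection of HepG2 → 24 h chemical treatment → RNA isolation, RT-PCR, 6-FAM labelling, HpaI digest → capillary electrophoresis. Fit: bidirectional, DMSO negative control.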

[7] = ATG_AP_2_CIS: Attagene CIS-FACTORIAL HepG2 Assay for human Activator Protein 2 (AP-2) (AID 2282932); settings: HepG2 AP-2 cis-reporter, Attagene transcription factor profiling; actives raise or lower the signal
Procedure, shortened: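 Endogenous transcription factor activity is reported through transfected multiplex reporter constructs in HepG2, after 24 h of compound exposure. Transcripts were quantified by RT-PCR and capillary electrophoresis of fluorescent fragments. Bidirectional fit against DMSO.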

[8] = ATG_BRE_CIS: Attagene CIS-FACTORIAL HepG2 Assay for human Bone Morphogenetic Protein (BMP) Response Element (BRE) (AID 2282933); settings: HepG2 BMP response element reporter, Attagene transcription factor profiling; actives raise or lower the signal
Procedure, shortened: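 After a 24 h chemical treatment, transiently transfected HepG2 cells were lysed for RNA; reporter transcripts were quantified by fluorescent RT-PCR and capillary electrophoresis, normalised to DMSO.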

[9] = target: Retinoic acid receptor alpha (Homo sapiens) (UniProt P10276); test: ATG_DR5_RAR_CIS: Attagene CIS-FACTORIAL HepG2 Assay for human Retinoic Acid Receptor Alpha (RARE), DR5 submotif (AID 2282934); settings: HepG2 Attagene cis-factorial RARE DR5 reporter, mRNA; actives raise or lower the signal;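 as to AC50: reporter responds to endogenous RAR alpha beta and gamma in HepG2 not RARA alone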
Procedure, shortened: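 Reporter transcripts from a DR5-regulated unit, measured via RT-PCR plus capillary electrophoresis, reflect endogenous RAR activity in transiently transfected human HepG2 liver cells. Exposure lasted 24 h; gain or loss of signal scored against DMSO.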

[10] = ACEA_ER_80hr: ACEA Biosciences xCELLigence Real-Time Cell Analysis on Estrogen Receptor Agonism for Proliferation (AID 2282667; active = hit-call score of the fitted dose curve at least 0.9, where 1 is the maximum); settings: T47D proliferation, impedance (xCELLigence), 80 h
Procedure, shortened: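 T-47D cells monitored by electrical impedance (xCELLigence) with compound present throughout; 80 h timepoint, positive-direction fitting versus DMSO. Eight-point 1:4 dilutions from 100 uM final, duplicate plates.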

Measured: AC50

Chain of CCAAT/enhancer-binding protein beta (Homo sapiens) (P17676 whole entry, looked up, the tested form may be a part): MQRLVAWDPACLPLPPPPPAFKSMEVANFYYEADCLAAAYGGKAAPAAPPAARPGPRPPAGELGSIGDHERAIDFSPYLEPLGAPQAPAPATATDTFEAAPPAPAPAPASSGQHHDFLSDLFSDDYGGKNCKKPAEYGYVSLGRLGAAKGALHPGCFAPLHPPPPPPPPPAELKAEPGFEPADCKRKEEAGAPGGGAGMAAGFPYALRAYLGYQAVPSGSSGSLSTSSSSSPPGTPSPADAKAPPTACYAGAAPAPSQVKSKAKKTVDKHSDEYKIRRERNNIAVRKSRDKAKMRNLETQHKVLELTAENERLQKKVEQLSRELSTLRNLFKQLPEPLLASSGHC
Chain of Retinoic acid receptor alpha (Homo sapiens) (P10276 whole entry, looked up): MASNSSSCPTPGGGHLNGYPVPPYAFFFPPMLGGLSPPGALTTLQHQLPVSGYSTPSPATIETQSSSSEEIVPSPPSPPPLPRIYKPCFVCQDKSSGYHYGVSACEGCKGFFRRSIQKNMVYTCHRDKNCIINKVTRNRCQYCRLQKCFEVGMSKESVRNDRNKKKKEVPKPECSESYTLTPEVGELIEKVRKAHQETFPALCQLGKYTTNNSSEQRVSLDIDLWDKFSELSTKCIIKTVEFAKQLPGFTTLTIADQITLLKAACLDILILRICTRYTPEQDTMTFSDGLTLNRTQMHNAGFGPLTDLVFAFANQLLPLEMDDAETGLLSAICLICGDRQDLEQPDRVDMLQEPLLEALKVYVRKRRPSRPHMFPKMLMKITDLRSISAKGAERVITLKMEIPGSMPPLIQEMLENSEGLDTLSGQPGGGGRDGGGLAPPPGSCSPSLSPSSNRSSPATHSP
Chain of Aryl hydrocarbon receptor (Homo sapiens) (P35869 whole entry, looked up): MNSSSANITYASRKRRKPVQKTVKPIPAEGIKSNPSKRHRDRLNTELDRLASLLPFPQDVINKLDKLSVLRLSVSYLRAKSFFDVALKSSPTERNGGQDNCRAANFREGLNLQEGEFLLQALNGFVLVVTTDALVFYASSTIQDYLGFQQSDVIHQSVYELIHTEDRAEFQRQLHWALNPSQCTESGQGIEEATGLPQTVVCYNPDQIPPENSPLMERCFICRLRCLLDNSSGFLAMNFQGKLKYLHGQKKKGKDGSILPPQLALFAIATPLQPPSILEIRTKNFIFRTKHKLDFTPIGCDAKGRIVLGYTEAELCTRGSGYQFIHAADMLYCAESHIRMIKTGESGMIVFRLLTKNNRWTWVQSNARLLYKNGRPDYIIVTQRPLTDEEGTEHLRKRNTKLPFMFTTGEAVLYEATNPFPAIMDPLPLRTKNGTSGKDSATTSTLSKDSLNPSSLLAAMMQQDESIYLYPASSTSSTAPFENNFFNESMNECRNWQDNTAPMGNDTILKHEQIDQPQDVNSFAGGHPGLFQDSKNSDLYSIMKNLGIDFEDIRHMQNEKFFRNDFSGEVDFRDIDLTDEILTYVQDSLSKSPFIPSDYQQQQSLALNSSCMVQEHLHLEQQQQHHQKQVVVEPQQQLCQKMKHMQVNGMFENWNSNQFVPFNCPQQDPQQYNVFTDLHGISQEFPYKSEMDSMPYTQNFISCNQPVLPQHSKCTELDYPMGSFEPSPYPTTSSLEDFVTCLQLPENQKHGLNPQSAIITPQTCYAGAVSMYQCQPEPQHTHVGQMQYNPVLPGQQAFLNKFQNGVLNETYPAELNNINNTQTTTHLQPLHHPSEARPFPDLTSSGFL

O[Si](c1ccccc1)(c1ccccc1)c1ccccc1
active: [4] 9.89 µM | [6] 100 µM | [8] 32.3 µM
not listed: [10]
inactive: all other assays above

O=S(=O)(O)C(F)(F)C(F)(F)C(F)(F)C(F)(F)C(F)(F)C(F)(F)C(F)(F)F
inactive: [1] | [3] | [4] | [5] | [6] | [7] | [8] | [9]
active: [2] 70.3 µM and 50 µM | [4] 29.7 µM | [6] 100 µM | [8] 100 µM

C1COCCN1
not listed: [2]
inactive: all other assays above

Nc1cc(Cl)c(N)c(Cl)c1
active: [10] 13.5 µM | [5] 6.21 µM
not listed: [2]
inactive: all other assays above

O=C(O)C=C(C(F)(F)F)C(F)(F)F
not listed: [2]
inactive: all other assays above

C=CC(=O)OCC(F)(F)C(F)(F)C(F)(F)C(F)(F)COC(=O)C=C
active: [1] 43.5 µM | [3] 58.1 µM | [4] 31.3 µM | [6] 50 µM | [9] 60.6 µM
inactive: [10] | [5] | [7] | [8]

C=CC(F)(F)C(F)(F)C(F)(F)C(F)(F)C(F)(F)C(F)(F)C(F)(F)C(F)(F)C=C
not listed: [2]
inactive: all other assays above

CCCCCCCOC(=O)c1ccccc1C(=O)OCCCCCCC
not listed: [2] | [7]
inactive: all other assays above

CNC(=S)NC
not listed: [2]
inactive: all other assays above

FC(F)(F)C(F)(F)C(F)(F)C(F)(F)C(F)(F)C(F)(F)CCS
not listed: [2]
inactive: all other assays above

O=C(O)C(F)(F)C(F)(F)C(F)F
not listed: [2] | [7]
inactive: all other assays above

COC(=O)C1CCC(C(=O)OC)CC1 (stereo not given)
not listed: [10]
inactive: all other assays above

Cc1cc(C)cc(O)c1
not listed: [2]
inactive: all other assays above

O=C(O)C(F)(F)C(F)(F)C(F)(F)C(F)(F)C(F)(F)C(F)(F)C(F)(F)C(F)(F)Cl
inactive: [1] | [2] | [3] | [5] | [6] | [8] | [9]
active: [1] 50 µM | [4] 39.1 µM and 34.7 µM

CC(C)OC(=O)c1ccccc1C(=O)OC(C)C
not listed: [2] | [7]
inactive: all other assays above

FC1CC(F)(F)C(F)(F)C1(F)F (stereo not given)
not listed: [2] | [7]
inactive: all other assays above

CCCCCCCCCCCCCCCC[N+](C)(C)Cc1ccccc1
active: [3] 44.8 µM | [4] 24.9 µM
not listed: [2] | [7]
inactive: all other assays above

O=S(=O)(OCCOC(F)(F)F)C(F)(F)F
active: [5] 101 µM
inactive: [10] | [1] | [3] | [4] | [5] | [6] | [8] | [9]

Cc1cccc(N(C)C)c1
not listed: [2] | [7]
inactive: all other assays above

C=C(C)C(=O)OCC(F)(F)C(F)(F)C(F)(F)C(F)(F)C(F)(F)C(F)(F)C(F)(F)F
not listed: [2]
inactive: all other assays above

O=C(O)C(F)(F)C(F)(F)C(F)(F)C(F)(F)C(F)(F)C(F)(F)C(F)(F)C(F)(F)C(F)(F)C(F)(F)C(F)(F)C(F)(F)F
not listed: [2] | [7]
inactive: all other assays above

OCC(F)(F)C(F)(F)C(F)(F)C(F)F
not listed: [7]
inactive: all other assays above

FC(F)(F)C(F)(F)C(F)(F)C(F)(F)C(F)(F)C(F)(F)C(F)(F)I
not listed: [2]
inactive: all other assays above

OCCCC(F)(F)C(F)(F)C(F)(F)C(F)(F)C(F)(F)C(F)(F)C(F)(F)F
active: [1] 51.4 µM | [4] 35.6 µM | [7] 75.5 µM
inactive: [1] | [3] | [4] | [5] | [6] | [7] | [8] | [9]

FC(F)(F)C(F)(F)CNCC(F)(F)C(F)(F)F
not listed: [2] | [7]
inactive: all other assays above

CC(C)c1ccccc1N
not listed: [10]
inactive: all other assays above

CCCCCC=O
not listed: [7] | [9] | [10]
inactive: all other assays above

O=P(O)(O)OCCC(F)(F)C(F)(F)C(F)(F)C(F)(F)C(F)(F)C(F)(F)F
not listed: [7] | [10]
inactive: all other assays above

[Co]
not listed: [10]
inactive: all other assays above
